Records with an inconclusive call do not appear. A number with no mark means an inactive call. Active and inactive are the calls of the source. Calls follow the shape of the dose curve; as a rule, active = well fitted activation curve with a large enough effect; inconclusive = small, poorly fitted or top-dose-only effect; inactive = no such curve, though single readings can be large or run the other way.
assay: qHTS Assay for Agonists of the Relaxin Receptor RXFP1: V1B Hit Validation; conditions: HEK293 V1B cells, cAMP TR-FRET, 30 min; series mostly up to 115 µM; activation: at the top concentration;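 also: counter-screen in HEK293 cells expressing V1B rather than RXFP1 for selectivity; nearly all actives have a fitted effect of over 65% in size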;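 as to activation: cAMP accumulation with PDE4 inhibitor Ro 20-1724 present during compound exposure; 0% = buffer alone basal and 100% = 29 nM porcine relaxin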
In short: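 HEK293 cells expressing V1B, 2000/well, treated 30 min at 37C with compound plus PDE4 inhibitor Ro 20174; cAMP by HTRF TR-FRET (665/615 nm). Normalized to buffer and 29 nM porcine relaxin; EC50 from Hill fit.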
Potency is read from the fitted curve at half-maximal effect.

Compound | Potency | activation
CCCN(CCC)S(=O)(=O)c1cc(CN2C(=O)c3cccnc3C2=O)ccc1OC | 30.9 µM (active) | 
COC(=O)Cn1cnc2c(C#N)c3n(c2c1=O)CCCC3 | 21.9 µM (active) | 
CC(=O)Nc1ccc(S(=O)(=O)NCc2cc(=O)n(C)c(=O)n2C)cc1 | 30.9 µM (active) | 
Cc1ccc(CN(C)C(=O)c2ccccc2NC(=O)c2ccccc2)o1 |  | 3.11% [at 127 µM]
CCN(CC)CCCCCC(=O)Nc1ccccc1C(=O)Nc1ccccc1 |  | -2.76% [at 127 µM]
O=S(=O)(c1cccc(-c2cn3cccnc3n2)c1)N1CCOCC1 | 19.5 µM (active) | 
CCOC(=O)CCCCC(=O)c1[nH]c(=O)[nH]c1CSc1nnc2c3cc(Br)ccc3n(C)c2n1 | 10.9 µM (active) | 
Cc1ccnc(NS(=O)(=O)c2ccc(N3C(=O)c4ccccc4C3=O)cc2)n1 | 14.9 µM (active) | 
O=C(Nc1ccccc1C(=O)NCc1ccco1)c1ccco1 |  | 4.18% [at 127 µM]
COc1ccc(S(=O)(=O)N2CCOCC2)cc1NC(=O)CSc1nnc2ccccn12 | 3.88 µM (active) | 
Cc1ccccc1NC(=O)c1ccccc1NC(=O)c1ccco1 |  | 9.6% [at 127 µM]
CC(C)(C)C(=O)Nc1ccccc1C(=O)NCc1ccco1 |  | 1.03% [at 127 µM]
CC(NC(=O)c1ccccc1NC(=O)c1ccco1)C(=O)O (stereo unspecified) |  | 2.15% [at 127 µM]
Cn1c(N)c(C(=O)CSc2nn(-c3ccc(F)cc3)c(=S)s2)c(=O)n(C)c1=O | 19.4 µM (active) | 
CCc1ccc(-c2nc3ccc(Br)cc3c(C(=O)O)c2C)s1 | 3.46 µM (active) | 
COc1ccc(C(=O)Nc2ccc(S(=O)(=O)Nc3onc(C)c3C)cc2)c(OC)c1 | 14.9 µM (active) | 
Cc1cc2nc3ccc(=[N+](C)C)cc-3sc2cc1N |  | -4.25%
Nc1cc2ccncc2c2ccccc12 |  | 4.06%

Compound | Potency | activation
CCc1nnc(NC(=O)CSc2nc(C)nc3c2c(=O)n(C)c(=O)n3C)s1 | 9.74 µM (active) | 
O=C(Nc1ccccc1C(=O)Nc1ccccc1C(=O)NCc1ccco1)c1ccco1 | inactive | 
O=C(Nc1ccccc1C(=O)N1CCN(c2ccccc2)CC1)c1ccco1 |  | -5.2% [at 127 µM]
NCCNC(=O)Cc1ccc(NC(=O)Cc2ccc(Nc3ncnc4c3ncn4[C@@H]3O[C@H](CO)[C@@H](O)[C@H]3O)cc2)cc1 | 2.75 µM (active) | 
CC[N+](CC)(CCCCS(=O)(=O)[O-])CCNP1(=O)C=C(c2ccccc2)OC(c2ccccc2)=C1 | 38.9 µM (active) | 
CCS(=O)(=O)c1nc(S(=O)(=O)c2ccc(Cl)cc2)c(N2CCN(CCO)CC2)s1 | 34.6 µM (active) | 
CN(C)c1ccc(NC(=O)C2C3C=CC(C3)C2C(=O)O)cc1 (stereo unspecified) |  | -1.47%
O=C(O)CCSc1ccc2ccccc2n1 | 6.15 µM (active) | 
O=C(Nc1ccccc1C(=O)NCCc1ccc(O)cc1)c1ccco1 |  | 3.88% [at 127 µM]
O=C(Nc1ccccc1C(=O)Nc1ccccc1)c1ccco1 |  | 1.83% [at 127 µM]
O=C(O)c1ccc(N=C2NC(=O)C(CO)(CO)S2)cc1 |  | 5.93% [at 44.9 µM]
O=C(Nc1cc(S(=O)(=O)N2CCOCC2)ccc1N1CCOCC1)c1cn2ccccc2n1 | 30.9 µM (active) | 
O=C(O)c1cc(-c2ccco2)nc2ccc(Br)cc12 | 19.4 µM (active) | 
O=C(CCc1nnc2ccc(N3CCC4(CC3)OCCO4)nn12)NCc1ccc(F)cc1 | 38.9 µM (active) | 
CC(C(=O)OCC(=O)N(C)C1(C#N)CCCCC1)N1C(=O)c2ccccc2C1=O (stereo unspecified) | 13.8 µM (active) | 
Cc1cccc(NC(=O)c2ccccc2NC(=O)c2ccco2)c1 |  | 5.32% [at 127 µM]
CN(Cc1ccccc1)C(=O)c1ccccc1NC(=O)c1ccco1 |  | 2.47% [at 127 µM]
O=C(Nc1ccccc1C(=O)N1CCCCC1)c1ccco1 |  | 7.89% [at 127 µM]

From PubChem BioAssay AID492948 (National Center for Advancing Translational Sciences (NCATS), 2010)
